Records with an inconclusive call do not appear. A structure can be active in one record and inactive in another. Activity calls are given as the source filed them. The calls were made as follows: active = hit-call score of the fitted dose curve at least 0.9, where 1 is the maximum; inconclusive = response in the unintended direction; inactive = score below 0.9.

A short description of one test: Tanguay_ZF_120hpf_YSE_legacy: (Legacy) Oregon State University Tanguay Lab 120 Hour Post-fertilization zebrafish Assay for Yolk Sac Edema (AID 2283634). The method in brief: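 Single dechorionated embryos were held in sealed plates at 28C with test chemical (0.64% DMSO final) from 6 hpf until 120 hpf. Edema of the yolk sac was then recorded as a binary endpoint; non-mortality endpoints were skipped for dead embryos.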
Take `ClC1(Cl)C2(Cl)C3(Cl)C4(Cl)C(Cl)(Cl)C5(Cl)C3(Cl)C1(Cl)C5(Cl)C24Cl` (centres undefined): the outcome was inactive.
For the compound `CC(C)(OO)c1ccccc1`, the outcome was inactive.
Still for that read-out and setting: to `NC(=O)O` belongs “inactive”; to `O=[N+]([O-])c1ccc(O)c([N+](=O)[O-])c1`, “inactive”; to `CCN1CCC2(CC1)COc1cc3c(cc12)N(C(=O)c1ccc(-c2ccc(-c4nnc(C)o4)cc2C)cc1)CC3`, “inactive”.
On the same count and under the same terms, under `O=C(O)C(F)(F)C(F)(F)C(F)(F)C(F)(F)C(F)(F)C(F)(F)F` stands “inactive”.
Still for that read-out and setting: to `Cc1ccccc1N` belongs “inactive”.

The nature of the next test: Tanguay_ZF_120hpf_AXIS_legacy: (Legacy) Oregon State University Tanguay Lab 120 Hour Post-fertilization zebrafish Assay for Body Axis Malformation (AID 2283635).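 As to AC50: potency for an increased fraction of larvae scored with body axis malformation.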 The method in brief: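 Each dechorionated embryo was exposed alone from 6 hpf, with DMSO at 0.64% (vol/vol) and trimethyltin chloride 5 uM as positive control. Axis malformation was recorded at 120 hpf unless the embryo had died.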
With `CCOP(=S)(OCC)Oc1nc(Cl)c(Cl)cc1Cl`, the call was inactive.
For the compound `CCC(C)(C)c1ccc(O)c(C(C)(C)CC)c1`, the compound was called inactive.
As for `O=c1[nH]c(=O)[nH]c(=O)[nH]1`, the call was inactive.
Take `Oc1cccc2cccnc12`: the result was inactive.
As for `O=C(O)C(Cl)(Cl)Cl`, the outcome was inactive.
Regarding `CC12CC1(C)C(=O)N(c1cc(Cl)cc(Cl)c1)C2=O` (centres undefined), the call was inactive.
For `CCCCCCCCc1ccc(O)cc1`, the compound was classed as inactive.
For `O=C(Nc1ccc2[nH]ccc2c1)c1cc2cc(F)ccc2n1Cc1cccc(F)c1`, the call was inactive.
As for `COc1cc(-c2ccc(N)c(OC)c2)ccc1N`, the result was inactive.
`C=C(C)C(=O)[O][Sn]([CH2]CCC)([CH2]CCC)[CH2]CCC`: the call was inactive.
On to `C[C@@H]1C[C@@H]([C@H](O)CC2CC(=O)NC(=O)C2)C(=O)[C@@H](C)C1`, for which the result was inactive.
On to `CCOP(=S)(OCC)SCSP(=S)(OCC)OCC`, for which the outcome was inactive.
As to `CC(=O)[O][Hg][c]1ccccc1`, the call was inactive.
Consider `CC(C)(C)CC(C)(C)c1ccc(O)cc1`, for which the compound was classed as inactive.
Still for that read-out and setting: under `C=CC(=O)OCCCCCC(C)C` stands “inactive”.
In general, AC50 refers to the concentration at which the activity in the assay is half-maximal. On to `CCC(=O)C(CC(C)N(C)C)(c1ccccc1)c1ccccc1` (centres undefined), for which the AC50 was 31.3 µM (active).
`O=C1C2(Cl)C3(Cl)C4(Cl)C(Cl)(Cl)C5(Cl)C3(Cl)C1(Cl)C5(Cl)C24Cl` (centres undefined): the AC50 is 6.6 µM (active).
Consider `C[C@]12CCC(=O)C[C@@H]1CC[C@@H]1[C@@H]2CC[C@]2(C)[C@@H](O)CC[C@@H]12`, for which the compound was called inactive.
As for `CC(C)(C)c1cc(O)ccc1O`, the compound was called inactive.
Regarding `ClC1(Cl)C2(Cl)C3(Cl)C4(Cl)C(Cl)(Cl)C5(Cl)C3(Cl)C1(Cl)C5(Cl)C24Cl` (centres undefined), the outcome was inactive.
With `CC(C)(OO)c1ccccc1`, the compound was called inactive.
Consider `CCN1CCC2(CC1)COc1cc3c(cc12)N(C(=O)c1ccc(-c2ccc(-c4nnc(C)o4)cc2C)cc1)CC3`, for which the compound was classed as inactive.
For the compound `ClCC(Cl)CCl`, the compound was called inactive.
On the same count and under the same terms, under `O=C(O)C(F)(F)C(F)(F)C(F)(F)C(F)(F)C(F)(F)C(F)(F)F` stands “inactive”.

A further test in a line: Tanguay_ZF_120hpf_EYE_legacy: (Legacy) Oregon State University Tanguay Lab 120 Hour Post-fertilization zebrafish Assay for Eye Malformation (AID 2283636). The method in brief: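 Read-out is binary presence or absence of eye malformation, scored by brightfield microscopy at 120 hpf. Single larvae were exposed from 6 hpf in embryo medium containing 0.64% DMSO, with DMSO as baseline.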
Turning to `CCOP(=S)(OCC)Oc1nc(Cl)c(Cl)cc1Cl`, the result was inactive.
Turning to `CCC(C)(C)c1ccc(O)c(C(C)(C)CC)c1`, the outcome was inactive.
The same measure, in the same setting: under `Cn1sc(Cl)cc1=O` stands “inactive”; under `O=c1[nH]c(=O)[nH]c(=O)[nH]1`, “inactive”; under `O=C(O)C(Cl)(Cl)Cl`, “inactive”.
With `CC12CC1(C)C(=O)N(c1cc(Cl)cc(Cl)c1)C2=O` (centres undefined), the result was inactive.
On to `O=C(O)C(F)(F)C(F)(F)C(F)(F)C(F)(F)C(F)(F)C(F)(F)C(F)(F)C(F)(F)C(F)(F)C(F)(F)F`, for which the compound was called inactive.
With `CCCCCCCCc1ccc(O)cc1`, the result was inactive.
Same read-out and setting: to `O=C(Nc1ccc2[nH]ccc2c1)c1cc2cc(F)ccc2n1Cc1cccc(F)c1` belongs “inactive”.
As to `COc1cc(-c2ccc(N)c(OC)c2)ccc1N`, the AC50 was 57 µM (active) and the call was inactive.
Regarding `C=C(C)C(=O)[O][Sn]([CH2]CCC)([CH2]CCC)[CH2]CCC`, the outcome was inactive.
As for `C[C@@H]1C[C@@H]([C@H](O)CC2CC(=O)NC(=O)C2)C(=O)[C@@H](C)C1`, the compound was classed as inactive.
Same read-out and setting: to `CC(C)(c1ccccc1)c1ccc(O)c(C(C)(C)c2ccccc2)c1` belongs “inactive”; to `CCOP(=S)(OCC)SCSP(=S)(OCC)OCC`, “inactive”; to `CC(=O)[O][Hg][c]1ccccc1`, “inactive”.
For `CN(C)N=O`, the result was inactive.
In the case of `CC(C)(C)CC(C)(C)c1ccc(O)cc1`, the outcome was inactive.
The same measure, in the same setting: under `C=CC(=O)OCCCCCC(C)C` stands “inactive”.
The same measure, in the same setting: under `CCC(=O)C(CC(C)N(C)C)(c1ccccc1)c1ccccc1` (centres undefined) stands “inactive”.
Turning to `O=C1C2(Cl)C3(Cl)C4(Cl)C(Cl)(Cl)C5(Cl)C3(Cl)C1(Cl)C5(Cl)C24Cl` (centres undefined), the AC50 was 79.7 µM (active).
For the compound `C[C@]12CCC(=O)C[C@@H]1CC[C@@H]1[C@@H]2CC[C@]2(C)[C@@H](O)CC[C@@H]12`, the compound was called inactive.
The same measure, in the same setting: to `CC(C)(C)c1cc(O)ccc1O` belongs “inactive”; to `ClC1(Cl)C2(Cl)C3(Cl)C4(Cl)C(Cl)(Cl)C5(Cl)C3(Cl)C1(Cl)C5(Cl)C24Cl` (centres undefined), “inactive”.
As for `CC(C)(OO)c1ccccc1`, the compound was called inactive.
Take `NC(=O)O`: the call was inactive.
As for `O=[N+]([O-])c1ccc(O)c([N+](=O)[O-])c1`, the call was inactive.
As for `CCN1CCC2(CC1)COc1cc3c(cc12)N(C(=O)c1ccc(-c2ccc(-c4nnc(C)o4)cc2C)cc1)CC3`, the call was inactive.
As to `O=C(O)C(F)(F)C(F)(F)C(F)(F)C(F)(F)C(F)(F)C(F)(F)F`, the compound was classed as inactive.
Still for that read-out and setting: to `Cc1ccccc1N` belongs “inactive”.

The nature of another test: Tanguay_ZF_120hpf_SNOU_legacy: (Legacy) Oregon State University Tanguay Lab 120 Hour Post-fertilization zebrafish Assay for Snout Malformation (AID 2283637). The method in brief: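 Snout malformation read as a yes/no call on brightfield images of 120 hpf larvae (Tropical 5D strain). Static exposure began at 6 hpf on dechorionated embryos in 0.64% DMSO, with gain of signal analysed versus DMSO controls.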
Turning to `CCOP(=S)(OCC)Oc1nc(Cl)c(Cl)cc1Cl`, the result was inactive.
For `CCC(C)(C)c1ccc(O)c(C(C)(C)CC)c1`, the result was inactive.
On to `O=c1[nH]c(=O)[nH]c(=O)[nH]1`, for which the outcome was inactive.
For the compound `Oc1cccc2cccnc12`, the outcome was inactive.
As for `O=C(O)C(Cl)(Cl)Cl`, the result was inactive.
With `CC12CC1(C)C(=O)N(c1cc(Cl)cc(Cl)c1)C2=O` (centres undefined), the result was inactive.
Consider `O=C(O)C(F)(F)C(F)(F)C(F)(F)C(F)(F)C(F)(F)C(F)(F)C(F)(F)C(F)(F)C(F)(F)C(F)(F)F`, for which the outcome was inactive.
Same read-out and setting: to `CCCCCCCCc1ccc(O)cc1` belongs “inactive”.
The same measure, in the same setting: to `O=C(Nc1ccc2[nH]ccc2c1)c1cc2cc(F)ccc2n1Cc1cccc(F)c1` belongs “inactive”.
Turning to `COc1cc(-c2ccc(N)c(OC)c2)ccc1N`, the AC50 was 12 µM (active) and the compound was classed as inactive.
`C=C(C)C(=O)[O][Sn]([CH2]CCC)([CH2]CCC)[CH2]CCC`: the result was inactive.
For the compound `CC(C)(c1ccccc1)c1ccc(O)c(C(C)(C)c2ccccc2)c1`, the call was inactive.
As for `CCOP(=S)(OCC)SCSP(=S)(OCC)OCC`, the result was inactive.
With `CC(=O)[O][Hg][c]1ccccc1`, the result was inactive.
Same read-out and setting: under `CN(C)N=O` stands “inactive”; under `C=CC(=O)OCCCCCC(C)C`, “inactive”.
In the case of `CCC(=O)C(CC(C)N(C)C)(c1ccccc1)c1ccccc1` (centres undefined), the AC50 was 29.1 µM (active).
The same measure, in the same setting: under `O=C1C2(Cl)C3(Cl)C4(Cl)C(Cl)(Cl)C5(Cl)C3(Cl)C1(Cl)C5(Cl)C24Cl` (centres undefined) stands 9.66 µM (active).
`C[C@]12CCC(=O)C[C@@H]1CC[C@@H]1[C@@H]2CC[C@]2(C)[C@@H](O)CC[C@@H]12`: the compound was classed as inactive.
Turning to `CC(C)(C)c1cc(O)ccc1O`, the compound was called inactive.
Regarding `ClC1(Cl)C2(Cl)C3(Cl)C4(Cl)C(Cl)(Cl)C5(Cl)C3(Cl)C1(Cl)C5(Cl)C24Cl` (centres undefined), the call was inactive.
For `CC(C)(OO)c1ccccc1`, the compound was classed as inactive.
On to `NC(=O)O`, for which the call was inactive.
Consider `O=[N+]([O-])c1ccc(O)c([N+](=O)[O-])c1`, for which the call was inactive.
As to `CCN1CCC2(CC1)COc1cc3c(cc12)N(C(=O)c1ccc(-c2ccc(-c4nnc(C)o4)cc2C)cc1)CC3`, the compound was classed as inactive.
For the compound `ClCC(Cl)CCl`, the compound was classed as inactive.
Take `Cc1ccccc1N`: the compound was classed as inactive.

(Values after PubChem BioAssay (EPA / NIEHS).)
